From PubChem BioAssay
RORg inh – qHTS for inhibitors of ROR gamma transcriptional activity. Nuclear receptor ROR-gamma (Mus musculus), P51450. Drosophila S2 Gal4-RORgamma UAS-luciferase reporter, 20 h. Potency, µM (top dose mostly 53.6 µM), for inactives: top-dose activity change, negative = inhibition, most hits filed as inhibitors. 310,000 tested, 5.4% active. AID 2551, 2010; also: potency is read from the fitted curve at half-maximal effect; nearly all actives have a fitted effect of over 60% in size
Target sequence (P51450 whole entry, looked up, the tested form may be a part): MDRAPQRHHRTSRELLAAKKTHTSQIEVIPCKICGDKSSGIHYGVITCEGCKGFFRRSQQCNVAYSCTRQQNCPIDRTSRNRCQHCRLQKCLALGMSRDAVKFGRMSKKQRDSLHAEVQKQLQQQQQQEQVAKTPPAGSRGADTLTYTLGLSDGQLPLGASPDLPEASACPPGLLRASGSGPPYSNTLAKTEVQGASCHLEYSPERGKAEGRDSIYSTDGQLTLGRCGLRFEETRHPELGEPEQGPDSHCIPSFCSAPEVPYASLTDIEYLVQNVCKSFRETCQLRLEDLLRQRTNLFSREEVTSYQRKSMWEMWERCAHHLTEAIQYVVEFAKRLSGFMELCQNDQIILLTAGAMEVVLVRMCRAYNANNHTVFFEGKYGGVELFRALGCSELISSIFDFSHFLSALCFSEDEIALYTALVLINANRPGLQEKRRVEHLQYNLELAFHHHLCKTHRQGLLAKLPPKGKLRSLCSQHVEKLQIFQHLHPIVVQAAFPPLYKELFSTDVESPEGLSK
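Stable Schneider cell line, Gal4 DNA-binding domain fused to ROR gamma, UAS-luciferase. Cmpd 1 hr RT → CuSO4 700 uM final → 20 hr RT → luciferase reagent 10 min → luminescence.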
TDP1 cell CPT – qHTS for Inhibitors of human tyrosyl-DNA phosphodiesterase 1 (TDP1): qHTS in cells in presence of CPT; chicken DT40 Tdp1-/-;hTDP1 cells + 20 nM CPT, ATP luminescence, 48 h; 420,000 tested, 12% active; Potency, µM (highest dose often 46.2 µM), for inactives: at the top dose activity change, negative = growth inhibition, most hits filed as inhibitors; AID 686979, 2013; also: potency is read from the fitted curve at half-maximal effect; nearly all actives have a fitted effect of over 55% in size
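Cell growth measured by CellTiter-Glo luminescence after a minimum 48 h, 37 C compound exposure with 20 nM CPT in Tdp1-knockout DT40 cells stably expressing hTDP1, seeded 400/well; qHTS titration format.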
TDP1 cell noCPT – qHTS for Inhibitors of human tyrosyl-DNA phosphodiesterase 1 (TDP1): qHTS in cells in absence of CPT | 420,000 tested, 15% active | DT40 Tdp1-/- hTDP1 cells, no CPT, ATP luminescence, 48 h | Potency, µM (titrated, usually from 46.2 µM), for the others: top-dose activity change, negative = growth inhibition, usual class: inhibitors; also: potency is read from the fitted curve at half-maximal effect; nearly all actives have a fitted effect of over 55% in size
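Growth of hTDP1-complemented DT40 Tdp1-knockout cells is measured by ATP luminescence after at least 48 hr compound exposure at 37 °C, with DMSO substituting for the 20 nM CPT used in the parallel screen.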
ELG1 DNA repair – qHTS screen for small molecules that inhibit ELG1-dependent DNA repair in human embryonic kidney (HEK293T) cells expressing luciferase-tagged ELG1. HEK293T ELG1-luciferase reporter, luminescence, 16 h; DNA damage induced by 5-fluorouridine. Potency, µM (doses to about 46.1 µM), for the others: top-dose activity change, negative = inhibition, usual class: inhibitors. AID 504467, 2011. 330,000 tested, 2.3% active; also: potency is read from the fitted curve at half-maximal effect; nearly all actives have a fitted effect of over 55% in size
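In this reporter screen, reduction of luminescence relative to DMSO vehicle indicated activity. Compounds and 5-fluorouridine were added together to 2,000 cells per well, incubated for 16 hr at 37 °C, then developed with ONE-Glo.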
VP16 counter – VP16 counterscreen qHTS for inhibitors of ROR gamma transcriptional activity; Drosophila S2 Gal4-VP16 UAS-luciferase, luminescence, 20 h; Potency, µM (top dose mostly 53.6 µM), inactives show at the highest dose activity, negative = inhibition, usual class: inhibitors; 310,000 tested, 3.5% active;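 also: Gal4-VP16 expression switched on by copper sulfate through the metallothionein promoter; potency is read from the fitted curve at half-maximal effect; nearly all actives have a fitted effect of over 50% in size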
IL1B secr inh – qHTS for Inhibitors of Inflammasome Signaling: IL-1-beta AlphaLISA Primary Screen. 360,000 tested, 4.7% active. activity change, % at 57.5 µM. AID 743279, 2014. THP-1 LPS/ATP IL-1B secretion, AlphaLISA, 16 h; active compounds read low; in the data active = activity change below about -50%; inconclusive = mostly about -30% to -49%
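Secreted IL-1B measured by AlphaLISA bead assay after 16 h compound exposure of THP-1 cells; compounds (final up to 57.5 uM) added 1 h before LPS (250 ng/mL) and ATP (1.25 mM) stimulation; lower signal means less secretion.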
The depositor's hits bear a star; ! = repeats disagree; [ ] = another dose, or the depositor's remark. The list is not random: actives were taken first. Their share in the collection is about 21%. Unless noted, calls follow the shape of the dose curve; as a rule, active = well fitted curve in the direction sought with a large enough effect; inconclusive = small, poorly fitted or top-dose-only effect, or another doubt; inactive = no such curve, though single readings can be large; an effect the other way counts as inactive or inconclusive. % is scaled to controls: 0 for no effect and ±100 for the full control effect.

What do the screens show for `CC(O)(CS(=O)(=O)c1ccc(F)cc1)C(=O)Nc1ccc(C#N)c(C(F)(F)F)c1` (stereo unspecified)?
RORg inh: inconclusive; TDP1 cell CPT: 15µM*; TDP1 cell noCPT: 10.6µM*; VP16 counter: -3.3%

What do the screens show for `CCCCCn1c(=O)c(C(=O)Nc2ncccc2C)c(O)c2ccccc21`?
RORg inh: 8.91µM*; TDP1 cell CPT: inconclusive; TDP1 cell noCPT: inconclusive; ELG1 DNA repair: -2.6%; VP16 counter: 8.91µM*; IL1B secr inh: 4.4

How did CC1(C)C(=O)CC[C@@]2(C)C1=CCC1C2CC[C@]2(C)C(=O)CCC12 (stereo partly specified) do in these assays?
TDP1 cell CPT: 16.4µM*; TDP1 cell noCPT: inconclusive; ELG1 DNA repair: inconclusive; IL1B secr inh: 11.3

What do the screens show for `COc1ccc(CN2Cc3cc(N4CCOCC4)ccc3-n3nncc3C2)cc1`?
TDP1 cell CPT: 20.6µM*; TDP1 cell noCPT: inconclusive; IL1B secr inh: -21.7

Results for CCCCn1c(O)c(C(CC)=Nc2ccc(OCC)cc2)c(=O)[nH]c1=O ?
RORg inh: 35.7%; TDP1 cell CPT: 18.4µM*; TDP1 cell noCPT: 20.6µM*; ELG1 DNA repair: inconclusive; VP16 counter: 3.8%; IL1B secr inh: 28.1

Results for CCN1CCC(O)(c2ccccc2)C(C(=O)c2ccccc2)C1 (stereo unspecified) ?
TDP1 cell CPT: 2.59µM*; TDP1 cell noCPT: 4.11µM*; IL1B secr inh: -14.9

What do the screens show for `Cc1ccccc1-c1ccc2c(c1)CNCc1cnnn1-2`?
TDP1 cell CPT: -22.2%; TDP1 cell noCPT: inconclusive; IL1B secr inh: 21.1

Results for CC(NCc1ccc(Cl)c(Cl)c1)C(O)c1ccccc1 (stereo unspecified) ?
RORg inh: 2.2%; TDP1 cell CPT: 16.4µM*; TDP1 cell noCPT: inconclusive; ELG1 DNA repair: 4.8%; VP16 counter: -0.7%; IL1B secr inh: inconclusive

How did Cc1cc(OC(C)C(=O)NCC(O)c2ccccc2)c2c3c(c(=O)oc2c1)CCCC3 (stereo unspecified) do in these assays?
RORg inh: 9.4%; TDP1 cell CPT: inconclusive; TDP1 cell noCPT: inconclusive; ELG1 DNA repair: inconclusive; VP16 counter: 13.7%; IL1B secr inh: -25.9

How did Cn1c2ccccc2c2cnn(CC(=O)N3CCC4(CC3)OCCO4)c(=O)c21 do in these assays?
RORg inh: 0.0%; ELG1 DNA repair: 11.3%; VP16 counter: 6.4%

How did Nc1ccc(Oc2ccc(N)cc2)cc1 do in these assays?
RORg inh: 3.8%; VP16 counter: 9.5%

How did CC(=O)OC1CC[C@]2(C#N)[C@H]3CC[C@]4(C)[C@H](C5C=CC(=O)O5)CCC4(O)C3CCC2(O)C1 (stereo partly specified) do in these assays?
RORg inh: -16.9%; TDP1 cell CPT: inconclusive; TDP1 cell noCPT: inconclusive; ELG1 DNA repair: 14.6µM*; VP16 counter: -15.1%; IL1B secr inh: -22.8

How did ClC=C(Cl)Cl do in these assays?
RORg inh: -24.6%; TDP1 cell CPT: 5.7%; TDP1 cell noCPT: 14.4%; VP16 counter: 9.3%

Results for CC(=O)OC1CC2C(C)(C)C(O)C=C[C@@]2(C)C2CC[C@]3(C)C(=CC(=O)OC3c3ccoc3)[C@]12C (stereo partly specified) ?
RORg inh: -11.9%; TDP1 cell CPT: -2.7%; TDP1 cell noCPT: -27.4%; VP16 counter: -6.7%

What do the screens show for `COC(C/C=C/C=C/CC/C=C\CC(C)/C=C\C(=C/C(=O)O)CC(=O)O)/C(C)=C\C=C(/C)C(=O)O` (stereo unspecified)?
TDP1 cell CPT: 14.3%[4.12 µM]; TDP1 cell noCPT: 12.9%[4.12 µM]

Results for Cc1[nH]c2ccc(OC(F)(F)F)cc2c1CCNCc1cccc([N+](=O)[O-])c1 ?
RORg inh: -28.0%; TDP1 cell CPT: inconclusive; TDP1 cell noCPT: 13µM*; ELG1 DNA repair: inconclusive; VP16 counter: -2.5%; IL1B secr inh: -94.8*

Results for Cc1ccccc1NC(=O)N1Cc2ccccc2-n2nncc2C1 ?
TDP1 cell CPT: -7.7%; TDP1 cell noCPT: -17.4%; IL1B secr inh: -8.3

How did Cc1nc(-c2cccc(CN(C)C(=O)Oc3ccc([N+](=O)[O-])cc3)c2)no1 do in these assays?
TDP1 cell CPT: inconclusive; TDP1 cell noCPT: 16.4µM*; IL1B secr inh: -7.4

Results for CN1CCc2cc3c(cc2C1O)OCO3 (stereo unspecified) ?
RORg inh: -1.2%; TDP1 cell CPT: 6.8%; TDP1 cell noCPT: 2.6%; VP16 counter: -0.6%

What do the screens show for `CC(C)C#N`?
RORg inh: 2.6%; VP16 counter: 3.6%

Results for COc1ccc(-n2c(/C=C/c3ccc(O)cc3)nc3ccccc3c2=O)cc1 ?
RORg inh: 9.1%; TDP1 cell CPT: 23.1µM*; TDP1 cell noCPT: 20.6µM*; ELG1 DNA repair: inconclusive; VP16 counter: -5.8%; IL1B secr inh: -54.3*

What do the screens show for `Cc1cc(C)c2c(c1)-c1cc(C)nn1C(c1cccnc1)N2` (stereo unspecified)?
RORg inh: -19.0%; TDP1 cell CPT: 0.7%; TDP1 cell noCPT: -1.0%; ELG1 DNA repair: 27.7%; VP16 counter: 3.0%; IL1B secr inh: 15.6

How did N#CC1=C(N)Oc2c(c(=O)sc3ccccc23)C1c1cccnc1 (stereo unspecified) do in these assays?
RORg inh: -35.8%; TDP1 cell CPT: 8.2µM*; TDP1 cell noCPT: 8.2µM*; ELG1 DNA repair: -2.8%; VP16 counter: -1.4%; IL1B secr inh: 23.3

How did CCCCn1c(=O)c(C=Nc2cccnc2Cl)c(O)n(CCCCl)c1=O do in these assays?
RORg inh: 36.3%; TDP1 cell CPT: -6.6%; TDP1 cell noCPT: -15.6%; ELG1 DNA repair: -0.1%; VP16 counter: 5.8%; IL1B secr inh: 44.9

How did O=S1(=O)N(Cc2ccccc2Cl)CCCN1Cc1ccccc1Cl do in these assays?
TDP1 cell CPT: 16.4µM*; TDP1 cell noCPT: inconclusive

Results for C[C@]12C[C@H]3S[C@H]3C[C@@H]1CC[C@@H]1[C@@H]2CC[C@]2(C)[C@@H](O)CC[C@@H]12 ?
TDP1 cell CPT: -27.0%[21.1 µM]; TDP1 cell noCPT: -29.4%[21.1 µM]

How did CN(C)c1ccc(NC(=O)CN2C(=O)CN=C(c3ccccc3)c3cc(Cl)ccc32)cc1 do in these assays?
RORg inh: 4.9%; TDP1 cell CPT: inconclusive; TDP1 cell noCPT: inconclusive; ELG1 DNA repair: inconclusive; VP16 counter: -0.2%; IL1B secr inh: -61.6*
